# Source: the supplement of paper PMC12636033
# ± gives the standard deviation of the averaged measurements. In all, about 33,000 sequences were measured (“E-score (rank enrichment, -0.5 to 0.5)”: median about -0.0075, highest 2% from about 0.23 on). Many of the other results were omitted from the sample, so the highest values are more common in it than they were.
# System: WT Max(13-93) synthetic (M65Nle)
# Test: PBM 8-mer E-score (E-score (rank enrichment, -0.5 to 0.5)); higher = stronger preferential binding
# Procedure: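 Protein binding microarray (universal PBM chip covering all 10-mers in fixed probe flanks) with chemically synthesized human Max(13-93) bHLH-LZ analogs (not full-length Max) bearing noncanonical residues (hArg, Tha, Aib, Nle at 65) and aromatic Cys staples. Read-out per 8-mer (and its reverse complement): E-score (rank-based enrichment, -0.5 to 0.5) and Z-score of median probe intensity.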
row,Sequence,PBM 8-mer E-score
1,CGACCCAG,-0.168 ± 0.1
2,CTAACCAC,0.139 ± 0.0048
3,AATAATGG,0.044 ± 0.046
4,AATATGTC,0.0761 ± 0.1
5,ATAAAGTA,0.18 ± 0.043
6,AATGCGTA,0.0374 ± 0.047
7,ATACGCAA,0.241 ± 0.0012
8,CCATGTAA,0.0612 ± 0.026
9,CTTAATTC,0.258 ± 0.0064
10,ACATCACA,0.237 ± 0.015
11,CATAATAG,0.241 ± 0.027
12,AATTCCCC,0.0165 ± 0.05
13,GACGTAAA,0.0324 ± 0.088
14,AGGTAAGA,-0.0352 ± 0.073
15,AATGTCAA,0.0117 ± 0.23
16,GCCCGGAC,-0.319 ± 0.01
17,CATGTGGG,0.257 ± 0.075
18,ATCCGTAG,-0.21 ± 0.046
19,AACATGGA,0.106 ± 0.052
20,AGCTGGAT,-0.164 ± 0.054
21,ACGTTCGA,-0.101 ± 0.043
22,AATGAATT,0.128 ± 0.086
23,ACGTGGAG,0.338 ± 0.049
24,AACATGTA,0.23 ± 0.087

row,Sequence,PBM 8-mer E-score
1,AGCCGCTC,-0.0773 ± 0.005
2,AATCACGT,0.399 ± 0.04
3,CCTAACAA,0.11 ± 0.026
4,CAAATCAA,0.245 ± 0.008
5,CGGCAGAC,-0.218 ± 0.039
6,ATAGGCGG,0.057 ± 0.12
7,GACTGACA,-0.0306 ± 0.026
8,CTAAATTA,0.0753 ± 0.031
9,TCGGTAGA,-0.128 ± 0.0077
10,ACGTGCAA,0.3 ± 0.035
11,AGATGTGG,0.0747 ± 0.083
12,ATTTGTGC,0.0791 ± 0.13
13,CTTAAGTC,0.0284 ± 0.017
14,AACACATG,0.368 ± 0.0069
15,CATGCAAG,0.0946 ± 0.011
16,CTATAAGA,0.00621 ± 0.13
17,ATATACCA,0.153 ± 0.019
18,AGTCTGGC,-0.226 ± 0.12
19,ATGTGTTA,0.275 ± 0.015
20,ACACGTAG,0.0871 ± 0.035
21,CATAACTA,0.167 ± 0.0044
22,ACAATGTA,0.239 ± 0.034
23,CACGCGCA,0.149 ± 0.079
24,AGCACAAT,0.0982 ± 0.029

row,Sequence,PBM 8-mer E-score
1,CCTAAGCG,-0.0916 ± 0.0045
2,AGGTGACT,-0.0287 ± 0.06
3,GGGAGATA,0.0313 ± 0.14
4,ATATAACC,0.0791 ± 0.029
5,CACGCGCC,0.238 ± 0.013
6,CACATTTA,0.143 ± 0.021
7,TCGAGACA,-0.125 ± 0.06
8,AACGTGCC,0.0848 ± 0.0026
9,CGCTGTGA,-0.0883 ± 0.11
10,CTTAATGC,0.162 ± 0.095
11,CGCCCGGA,-0.201 ± 0.068
12,TAATCGAA,0.0693 ± 0.0042
13,ATACAAAG,0.0198 ± 0.057
14,ATAACCAC,0.288 ± 0.07
15,CGTGTGTA,0.24 ± 0.067
16,AAGTTAAT,0.234 ± 0.036
17,ACCGCGCT,-0.146 ± 0.012
18,AAAGTTAG,0.127 ± 0.044
19,ACACGACA,0.289 ± 0.1
20,TATATTAA,0.213 ± 0.011
21,AATGTTGA,-0.0484 ± 0.091
22,AAATTACG,0.0856 ± 0.02
23,ATGACAAG,0.119 ± 0.12
24,TGGGCACA,0.0612 ± 0.062

row,Sequence,PBM 8-mer E-score
1,ATGCCACG,0.259 ± 0.059
2,ACGCTACT,-0.103 ± 0.057
3,CCAAGCAC,0.139 ± 0.07
4,TGACCCAA,0.106 ± 0.036
5,CTACTAAC,0.279 ± 0.095
6,GAACCTAA,-0.143 ± 0.099
7,AAACACGG,-0.0068 ± 0.091
8,CTGATCAG,-0.107 ± 0.14
9,ACGAAAAA,0.221 ± 0.056
10,CAATGGAG,0.0245 ± 0.12
11,AAGGTCGG,-0.014 ± 0.081
12,GATATACA,0.08271 ± 0.00014
13,AAAGGTGA,0.0498 ± 0.1
14,TTAAATAA,0.12 ± 0.035
15,GAGCATAA,0.0772 ± 0.044
16,ATTACATA,0.24 ± 0.039
17,AGATAATG,0.241 ± 0.012
18,GAAACAAC,0.034 ± 0.041
19,AGTATAAC,0.0201 ± 0.0067
20,GATGACAA,0.147 ± 0.014
21,ATACGTGA,-0.00216 ± 0.0077
22,AGGAGATA,0.0677 ± 0.065
23,ACGCGTAT,0.108 ± 0.0066
24,GATATTAA,0.029 ± 0.025

row,Sequence,PBM 8-mer E-score
1,GGGTGTTA,-0.0337 ± 0.14
2,AATGACAA,0.296 ± 0.089
3,ATTGATTA,0.0358 ± 0.11
4,CGACCTTA,-0.135 ± 0.088
5,ACACATAT,0.202 ± 0.041
6,CATATTAG,0.15 ± 0.046
7,CATATTAC,0.156 ± 0.05
8,CACATACA,0.00143 ± 0.16
9,CGACTTAG,-0.0474 ± 0.049
10,CTCGTGCA,0.134 ± 0.097
11,ACAGCGTA,-0.0609 ± 0.029
12,GCAGACCA,-0.213 ± 0.1
13,AAATTATC,0.158 ± 0.031
14,CATGCCGC,0.0835 ± 0.051
15,AGTGTTTA,0.0808 ± 0.099
16,GAGAAAAC,-0.0792 ± 0.0078
17,GTATCGAA,-0.0312 ± 0.052
18,AACTATTG,0.139 ± 0.033
19,CACACGTC,0.0446 ± 0.022
20,CCGTCTGC,-0.0961 ± 0.0095
21,GCCTCCCA,-0.155 ± 0.12
22,ATATATAG,0.182 ± 0.041
